Assay results taken from PubChem BioAssay (Tox21).
Inconclusive results are not listed. Entries that show only a call come without a potency. Calls of active or inactive are those of the source. Calls come from the whole dose curve.

Test: qHTS assay for small molecule disruptors of the mitochondrial membrane potential - cell viability (AID 720634); note: nearly all actives have a fitted effect of over 20% in size
Conditions: HepG2 viability, ATP luminescence (CellTiter-Glo), 1 h; series mostly up to 83.2 µM
Source text: U.S. Tox21 Program National Center for Advancing Translational Sciences [NCATS] NIH Chemical Genomics Center [NCGC] U.S. Environmental Protection Agency [EPA] National Institutes of Environmental Health Sciences [NIEHS] National Toxicology Program [NTP] U.S. Food and Drug Administration [FDA] Tox21 Assay Overview: Mitochondrial membrane potential (MMP), one of the parameters for mitochondrial function, is generated by mitochondrial electron transport chain that creates an electrochemical gradient by a series of redox reactions. This gradient drives the synthesis of ATP, a crucial molecule for various cellular processes. Measuring MMP in living cells is commonly used to assess the effect of chemicals on mitochondrial function; decreases in MMP can be detected using lipophilic cationic fluorescent dyes. […] The dye accumulates in the mitochondria of healthy cells as aggregates, with red fluorescence. The mitochondrial potential decreases and the dye could not accumulate in the mitochondria and remains in the cytoplasm in monomers, with green fluorescence. In addition to the mitochondrial potential assay, these cells were also used to test the cytotoxicity by determining the cell viability in the culture based on the quantitation of ATP present. The cytotoxicity was measured in the same assay well of MMP assay.
Tox21 Assay Protocol Summary: 2,000 HepG2 cells in 5 uL/well were dispensed into black, clear-bottom 1536-well plates using a Multidrop Combi (Thermo Scientific) dispenser. The assay plates were incubated for an overnight at 37 C to allow cells to attach to the wells, followed by the transfer of 23 nL compound or DMSO vehicle by a pin tool (Kalypsys). The plates were incubated for 1 hr at 37 C and 5% CO2, followed by the addition of 5 uL of 2X m-MPI dye into each well using Flying Reagent Dispenser (Aurora Discovery) and then CellTiter-Glo reagent was added at 4 uL/well and incubated 30 min at room temperature. Then luminescence intensity was quantified on a ViewLux CCD-based plate reader.
Potency is the fitted concentration of half-maximal effect.

SMILES | Potency
CC1(C)S[C@@H]2[C@H](NC(=O)[C@H](NC(=O)N3CCN(S(C)(=O)=O)C3=O)c3ccccc3)C(=O)N2[C@H]1C(=O)O | inactive
CC(CCc1ccc(O)cc1)NCC(O)c1ccc(O)cc1 (stereo not given) | inactive
COc1ccc(CNCC(O)COc2ccc3[nH]c(=O)ccc3c2)cc1OC (stereo not given) | inactive
CC(C)CCCC(C)NC(C)C (stereo not given) | inactive
C[C@]12CCC(=O)C[C@@H]1CC[C@@H]1[C@@H]2CC[C@]2(C)C=CC[C@@H]12 | inactive
CCOC(=O)c1c[nH]c2cc(OCC(C)C)c(OCC(C)C)cc2c1=O | inactive
CCC(=O)Oc1ccc2c(c1)CC[C@@H]1[C@@H]2CC[C@]2(C)[C@@H](OC(=O)CC)CC[C@@H]12 | inactive
O=C(O)c1ccc(OCCn2ccnc2)cc1 | inactive
O=C(COc1ccc(Cl)cc1)OCCNC12CC3CC(CC(C3)C1)C2 | inactive
O=C(NCCNCC(O)COc1ccc(O)cc1)N1CCOCC1 (stereo not given) | inactive
O=C(OCc1ccccc1)c1cccnc1 | inactive
O=P(O)(O)C(Sc1ccc(Cl)cc1)P(=O)(O)O | inactive
Cc1ccccc1CNc1ncnc2c1ncn2[C@@H]1O[C@H](CO)[C@@H](O)[C@H]1O | inactive
O=C(CCCCCCCCCCCCC1CCCC1)Nc1ccc(S(=O)(=O)c2ccc(NC(=O)CCCCCCCCCCCCC3CCCC3)cc2)cc1 | inactive
CN(C(=O)CO)c1c(I)c(C(=O)NCC(O)CO)c(I)c(C(=O)NCC(O)CO)c1I (stereo not given) | inactive
O=C(OC[C@H]1O[C@](O)(COC(=O)c2cccnc2)[C@@H](OC(=O)c2cccnc2)[C@@H]1OC(=O)c1cccnc1)c1cccnc1 | inactive
NS(=O)(=O)c1cc2c(cc1Cl)NC(Cc1ccccc1)NS2(=O)=O (stereo not given) | inactive
CCCCCCCC(=O)CC[C@@H]1[C@@H](C/C=C\CCCC(=O)OC(C)C)[C@@H](O)C[C@H]1O | 26.6 µM (active)
C#C[C@]1(O)CC[C@H]2[C@@H]3CCC4=CCCC[C@@H]4[C@H]3C(=C)C[C@@]21CC | inactive
CO/N=C(\C(=O)N[C@@H]1C(=O)N2C(C(=O)O)=CCS[C@H]12)c1csc(N)n1 | inactive

SMILES | Potency
OCC(S)CS (stereo not given) | inactive
CCOC(=O)c1cc(-c2ccccc2)nc2ccc(C)cc12 | inactive
Cc1cccc(C)c1Nc1ncccc1C(=O)O | inactive
CCCC(=O)O[C@]1(C(=O)COC(C)=O)CC[C@H]2[C@@H]3C[C@H](F)C4=CC(=O)C=C[C@]4(C)[C@@]3(F)[C@@H](O)C[C@@]21C | inactive
NC(=O)Oc1ccc(Cc2ccccc2)cc1 | inactive
CCCCC(C)(O)C/C=C/[C@H]1[C@H](O)CC(=O)[C@@H]1CCCCCCC(=O)OC (stereo not given in full) | inactive
C[C@]12C=CC(=O)N[C@@H]1CC[C@@H]1[C@@H]2CC[C@]2(C)[C@@H](C(=O)Nc3cc(C(F)(F)F)ccc3C(F)(F)F)CC[C@@H]12 | inactive
CC(O)[C@@H]1NC(=O)[C@H](CCCCN)NC(=O)[C@@H](Cc2c[nH]c3ccccc23)NC(=O)[C@H](Cc2ccccc2)NC(=O)[C@@H](NC(=O)[C@H](N)Cc2ccccc2)CSSC[C@@H](C(=O)N[C@H](CO)[C@@H](C)O)NC1=O (stereo not given in full) | inactive
CC(C)(C)CC(=O)OCC(=O)[C@@]12OC(C)(C)O[C@@H]1C[C@H]1[C@@H]3CCC4=CC(=O)C=C[C@]4(C)[C@@]3(F)[C@@H](O)C[C@@]12C | inactive
CCOC(=O)[C@H](CCc1ccccc1)N[C@H]1CCCN2CCC[C@@H](C(=O)O)N2C1=O | inactive
C=CC1=C(C)C2=CC3=NC(=C(CC(=O)[O-])C4=NC(=C(C)C4=C([O-])[O-])C=c4[n-]c(c(C)c4CC)=CC1=N2)C(CCC(=O)[O-])C3C.[Cu+2].[Na+].[Na+].[Na+] (stereo not given) | inactive
CCCCC(=O)O[C@H]1CC[C@H]2[C@@H]3CCc4cc(O)ccc4[C@H]3CC[C@]12C | 29.8 µM (active)
O=C(CO)[C@@H](O)[C@H](O)[C@@H](O)C(=O)O | inactive
CC(CN1c2ccccc2Sc2ccc(S(=O)(=O)N(C)C)cc21)N(C)C (stereo not given) | inactive
CCCCCCCCCCCCCCCC(=O)OCC(COC(=O)CCCCCCCCCCCCCCC)OC(=O)CCCCCCCCCCCCCCC | inactive
C[C@@H](O)[C@H]1C(=O)N2C(C(=O)[O-])=C(SC3Cn4cnc[n+]4C3)[C@H](C)[C@H]12 (stereo not given in full) | inactive
CC(C)NCC(O)COc1ccccc1-n1cccc1 (stereo not given) | inactive
CC(C)(C)CC(C)(C)c1cc(Cc2cc(C(C)(C)CC(C)(C)C)cc(-n3nc4ccccc4n3)c2O)c(O)c(-n2nc3ccccc3n2)c1 | inactive
CC[N+](C)(C)Cc1ccccc1Br | inactive
CC[C@@]1(O)C(=O)OCc2c1cc1n(c2=O)Cc2cc3c([N+](=O)[O-])cccc3nc2-1 | inactive
